Data: PubChem BioAssay (EPA / NIEHS)
More than one record can exist for a structure, and the calls need not agree. The source made the active and inactive calls. How the source made its calls: active means hit-call score of the fitted dose curve at least 0.9, where 1 is the maximum; inactive means score below 0.9.

Columns and labels:
[1] = ATG_CMV_CIS: Attagene CIS-FACTORIAL HepG2 Assay for human CMV (Internal Marker) (AID 2282928); settings: HepG2 CMV promoter reporter, transcription factor profiling; actives raise or lower the signal;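 further: endpoint acts as a background internal control marker rather than a target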
In short: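 Fluorescence intensity of RT-PCR-derived reporter fragments, resolved by capillary electrophoresis, gives the signal. HepG2 liver cells bearing transfected cis-element reporters were treated 24 h; activity in either direction was fit relative to DMSO-treated controls.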

[2] = ATG_DR4_LXR_CIS: Attagene CIS-FACTORIAL HepG2 Assay for human Liver X Receptor (LXR), DR4 submotif (AID 2282929); settings: HepG2 Attagene DR4 cis-reporter, mRNA transcription; actives raise or lower the signal
In short: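 Transiently transfected HepG2 liver cells; cis-regulated reporters; 24 h dosing. RT-PCR plus CE read-out of reporter mRNA. DMSO baseline, bidirectional curve fitting.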

[3] = target: Aryl hydrocarbon receptor (Homo sapiens) (UniProt P35869); assay: ATG_Ahr_CIS: Attagene CIS-FACTORIAL HepG2 Assay for human Aryl Hydrocarbon Receptor (Ahr) (AID 2282930); settings: HepG2 AhR cis-factorial reporter transcription; actives raise or lower the signal
In short: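 Transient MRTU transfection of HepG2 → 24 h compound exposure → total RNA, oligo(dT) RT → PCR, 6-FAM extension, HpaI cut → CE fluorescence. DMSO = baseline; bidirectional curve fit.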

[4] = ATG_AP_1_CIS: Attagene CIS-FACTORIAL HepG2 Assay for human Activator Protein 1 (AP-1) (AID 2282931); settings: HepG2 Attagene cis-factorial AP-1 reporter mRNA; actives raise or lower the signal
In short: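 We transfected HepG2 cells transiently with a set of cis-regulated reporter transcription units, dosed them for 24 h, and quantified reporter mRNA via RT-PCR and capillary electrophoresis, scoring gain or loss of signal relative to DMSO.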

[5] = ATG_AP_2_CIS: Attagene CIS-FACTORIAL HepG2 Assay for human Activator Protein 2 (AP-2) (AID 2282932); settings: HepG2 AP-2 cis-reporter, Attagene transcription factor profiling; actives raise or lower the signal
In short: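 Transiently transfected HepG2 cells are exposed to chemical for 24 h. Reporter transcripts are then measured as fluorescence following RT-PCR and capillary separation, and gain- or loss-of-signal is fitted relative to DMSO.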

[6] = ATG_BRE_CIS: Attagene CIS-FACTORIAL HepG2 Assay for human Bone Morphogenetic Protein (BMP) Response Element (BRE) (AID 2282933); settings: HepG2 BMP response element reporter, Attagene transcription factor profiling; actives raise or lower the signal
In short: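 After a 24 h chemical treatment, transiently transfected HepG2 cells were lysed for RNA; reporter transcripts were quantified by fluorescent RT-PCR and capillary electrophoresis, normalised to DMSO.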

[7] = target: Retinoic acid receptor alpha (Homo sapiens) (UniProt P10276); assay: ATG_DR5_RAR_CIS: Attagene CIS-FACTORIAL HepG2 Assay for human Retinoic Acid Receptor Alpha (RARE), DR5 submotif (AID 2282934); settings: HepG2 Attagene cis-factorial RARE DR5 reporter, mRNA; actives raise or lower the signal;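 on AC50: reporter responds to endogenous RAR alpha beta and gamma in HepG2 not RARA alone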
In short: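 Transient MRTU transfection of HepG2; 24 h compound treatment; TriZol RNA, oligo(dT) RT, PCR, FAM labelling, capillary electrophoresis. Bidirectional fit vs DMSO. Endogenous TF activity at DR5 RARE.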

[8] = target: Transcription factor E2F1 (Homo sapiens) (UniProt Q01094); assay: ATG_E2F_CIS: Attagene CIS-FACTORIAL HepG2 Assay for human E2F Transcription Factor 1 (AID 2282935); settings: HepG2 Attagene cis-reporter, E2F reporter RNA transcripts; actives raise or lower the signal
In short: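 Fluorescent RT-PCR products, digested with HpaI for 2 h at 37 C, are separated by capillary electrophoresis. Source RNA comes from transfected HepG2 cultures treated for 24 h.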

[9] = ATG_E_Box_CIS: Attagene CIS-FACTORIAL HepG2 Assay for human Enhancer Box (E-box) (AID 2282936); settings: HepG2 E-box cis-reporter transcription, actives raise or lower the signal
In short: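 Fluorescent reporter fragments separated by capillary electrophoresis gave the signal; mRNA came from HepG2 cells transfected with cis-element reporters and treated 24 h. Curves fitted bidirectionally relative to DMSO controls.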

[10] = ATG_M_61_CIS: Attagene CIS-FACTORIAL HepG2 Assay for M61 Transcription Factor (Internal Marker) (AID 2282937); settings: HepG2 Attagene CIS-FACTORIAL M61 internal marker reporter; actives raise or lower the signal
In short: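 Multiplexed reporter mRNA assay, HepG2 human hepatoma cells, 24 h treatment. Signal: FAM-labelled, HpaI-digested RT-PCR fragments by CE. Fit: bidirectional, baseline DMSO.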

[11] = ATG_EGR_CIS: Attagene CIS-FACTORIAL HepG2 Assay for human Early Growth Response 1 (EGR1) (AID 2282938); settings: HepG2 Attagene CIS-FACTORIAL EGR reporter mRNA; actives raise or lower the signal
In short: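 Multiplexed cis-reporter system in human hepatoma HepG2 cells, transiently transfected. Cells are dosed for 24 h; reporter transcripts are amplified, fluorescently tagged and sized by capillary electrophoresis, with DMSO as negative control.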

[12] = ATG_M_19_CIS: Attagene CIS-FACTORIAL HepG2 Assay for M19 Transcription Factor (Internal Marker) (AID 2282939); settings: HepG2 Attagene CIS-FACTORIAL M19 internal marker reporter; actives raise or lower the signal
In short: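 In this multiplexed cell assay, transiently transfected HepG2 reporter units report endogenous transcription-factor activity; after 24 hours of treatment, labelled reporter cDNA fragments are quantified by capillary electrophoresis and fitted bidirectionally against DMSO.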

[13] = ATG_ERE_CIS: Attagene CIS-FACTORIAL HepG2 Assay for Estrogen Response Element (ERE) (AID 2282940); settings: HepG2 ERE cis-reporter, Attagene RNA transcript; actives raise or lower the signal
In short: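 Measuring endogenous transcription factor output, the assay doses transfected HepG2 cells for 24 hours and quantifies reporter transcripts by fluorescent RT-PCR and capillary electrophoresis, with DMSO as baseline.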

[14] = ATG_Ets_CIS: Attagene CIS-FACTORIAL HepG2 Assay for human Erythroblast Transformation Specific (ETS) (AID 2282941); settings: HepG2 ETS cis-reporter transcription, actives raise or lower the signal
In short: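 Multiplexed reporter transcript profiling: HepG2, 24 h treatment, total RNA to cDNA, PCR, 6-FAM labelling, HpaI cut, capillary electrophoresis. Gain- or loss-of-signal fitted against DMSO.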

[15] = target: Hepatocyte nuclear factor 3-beta (Homo sapiens) (UniProt Q9Y261); assay: ATG_FoxA2_CIS: Attagene CIS-FACTORIAL HepG2 Assay for human Forkhead box A2 (FOXA2) (AID 2282942); settings: HepG2 cis-reporter transcription factor activity, 24 h; actives raise or lower the signal
In short: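 Multiplexed cis-element reporter assay in transiently transfected HepG2. Twenty-four hours post-dosing, RNA was reverse-transcribed, amplified, FAM-labelled, HpaI-digested and separated by CE. Activity gain or loss relative to DMSO.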

[16] = ATG_FoxO_CIS: Attagene CIS-FACTORIAL HepG2 Assay for human Forkhead box O (FoxO) (AID 2282943); settings: HepG2 Attagene cis-reporter, FoxO element, mRNA; actives raise or lower the signal
In short: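 HepG2, transient MRTU transfection (cis element, endogenous TFs). Dose 24 h. TriZol RNA → oligo(dT) RT → PCR → 6-FAM primer extension → HpaI cut → CE. Gain/loss vs DMSO.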

[17] = ATG_GATA_CIS: Attagene CIS-FACTORIAL HepG2 Assay for human GATA Binding Protein (AID 2282944); settings: HepG2 GATA cis-element reporter, Attagene multiplex mRNA; actives raise or lower the signal
In short: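 Measures endogenous transcription factor-driven reporter mRNA in HepG2 cells transiently carrying cis-regulated constructs. 24 h dosing; RNA via oligo(dT) reverse transcription, PCR, HpaI digestion, capillary electrophoresis; fitted relative to DMSO.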

[18] = ATG_GLI_CIS: Attagene CIS-FACTORIAL HepG2 Assay for human Zinc Finger Protein GLI1 (AID 2282945); settings: HepG2, Attagene cis-factorial reporter mRNA, GLI element; actives raise or lower the signal
In short: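 Bidirectional curve fits relative to DMSO, using reporter mRNA levels from RT-PCR plus capillary electrophoresis. Cells were HepG2 transiently carrying cis-regulated reporter constructs, harvested 24 h after dosing.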

[19] = ATG_GRE_CIS: Attagene CIS-FACTORIAL HepG2 Assay for human Glucocorticoid Response Elements (GRE) (AID 2282947); settings: HepG2 GRE cis-reporter, Attagene multiplex mRNA; actives raise or lower the signal
In short: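 Multiplexed cis-reporter mRNA induction, HepG2, 24 h post-dose. RT-PCR, FAM-labelled, HpaI-digested amplicons by CE. Bidirectional fit vs DMSO.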

[20] = target: Bile acid receptor (Homo sapiens) (UniProt Q96RI1); assay: ATG_IR1_CIS: Attagene CIS-FACTORIAL HepG2 Assay for human Nuclear Receptor Subfamily 1 Group H Member 4 (NR1H4), IR1 submotif (AID 2282946); settings: IR1 reporter transcription, actives raise or lower the signal
In short: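 HepG2 cells transiently transfected with multiplexed cis-element reporter units read endogenous transcription factor activity. After 24 h compound exposure, reporter mRNA was quantified by RT-PCR, fluorescent labelling, HpaI digestion and capillary electrophoresis; bidirectional fitting versus DMSO baseline.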

Measured: AC50

Sequence of Hepatocyte nuclear factor 3-beta (Homo sapiens) (Q9Y261 whole entry, looked up): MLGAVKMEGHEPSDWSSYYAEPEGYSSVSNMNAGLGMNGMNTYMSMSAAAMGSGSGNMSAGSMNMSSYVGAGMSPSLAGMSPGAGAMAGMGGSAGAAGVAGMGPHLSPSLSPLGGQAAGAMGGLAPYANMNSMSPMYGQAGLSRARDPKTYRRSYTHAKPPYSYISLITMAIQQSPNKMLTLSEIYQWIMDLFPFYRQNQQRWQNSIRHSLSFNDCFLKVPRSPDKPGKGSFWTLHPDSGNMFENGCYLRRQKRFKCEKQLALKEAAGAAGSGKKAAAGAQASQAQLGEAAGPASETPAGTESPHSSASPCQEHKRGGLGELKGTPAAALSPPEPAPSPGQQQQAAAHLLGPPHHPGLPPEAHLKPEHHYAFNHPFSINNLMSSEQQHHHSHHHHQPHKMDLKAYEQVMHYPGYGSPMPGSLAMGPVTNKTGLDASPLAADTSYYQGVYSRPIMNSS
Sequence of Retinoic acid receptor alpha (Homo sapiens) (P10276 whole entry, looked up): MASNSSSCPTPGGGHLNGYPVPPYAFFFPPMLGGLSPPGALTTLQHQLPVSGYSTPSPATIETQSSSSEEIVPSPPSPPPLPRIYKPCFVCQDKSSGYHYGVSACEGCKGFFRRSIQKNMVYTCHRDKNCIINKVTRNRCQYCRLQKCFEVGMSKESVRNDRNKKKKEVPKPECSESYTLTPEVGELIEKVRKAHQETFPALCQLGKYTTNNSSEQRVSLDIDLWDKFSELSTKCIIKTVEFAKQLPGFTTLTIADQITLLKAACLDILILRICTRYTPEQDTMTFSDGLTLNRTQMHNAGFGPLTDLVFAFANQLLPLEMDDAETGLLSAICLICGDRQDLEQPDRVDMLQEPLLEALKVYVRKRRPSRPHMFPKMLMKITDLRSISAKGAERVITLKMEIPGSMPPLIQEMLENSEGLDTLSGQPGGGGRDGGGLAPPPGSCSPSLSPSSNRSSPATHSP
Sequence of Transcription factor E2F1 (Homo sapiens) (Q01094 whole entry, looked up): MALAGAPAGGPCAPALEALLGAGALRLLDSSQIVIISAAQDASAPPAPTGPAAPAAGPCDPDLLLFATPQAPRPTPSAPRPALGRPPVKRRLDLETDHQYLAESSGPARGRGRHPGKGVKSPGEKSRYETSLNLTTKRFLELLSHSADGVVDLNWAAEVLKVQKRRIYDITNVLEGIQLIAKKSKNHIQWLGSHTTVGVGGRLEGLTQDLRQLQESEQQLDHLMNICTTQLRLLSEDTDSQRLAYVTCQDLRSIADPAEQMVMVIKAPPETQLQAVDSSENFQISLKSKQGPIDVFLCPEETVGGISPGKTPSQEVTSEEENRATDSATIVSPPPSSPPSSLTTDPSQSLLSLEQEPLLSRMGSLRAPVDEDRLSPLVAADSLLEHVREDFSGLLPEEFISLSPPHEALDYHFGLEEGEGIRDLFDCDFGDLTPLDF
Sequence of Aryl hydrocarbon receptor (Homo sapiens) (P35869 whole entry, looked up): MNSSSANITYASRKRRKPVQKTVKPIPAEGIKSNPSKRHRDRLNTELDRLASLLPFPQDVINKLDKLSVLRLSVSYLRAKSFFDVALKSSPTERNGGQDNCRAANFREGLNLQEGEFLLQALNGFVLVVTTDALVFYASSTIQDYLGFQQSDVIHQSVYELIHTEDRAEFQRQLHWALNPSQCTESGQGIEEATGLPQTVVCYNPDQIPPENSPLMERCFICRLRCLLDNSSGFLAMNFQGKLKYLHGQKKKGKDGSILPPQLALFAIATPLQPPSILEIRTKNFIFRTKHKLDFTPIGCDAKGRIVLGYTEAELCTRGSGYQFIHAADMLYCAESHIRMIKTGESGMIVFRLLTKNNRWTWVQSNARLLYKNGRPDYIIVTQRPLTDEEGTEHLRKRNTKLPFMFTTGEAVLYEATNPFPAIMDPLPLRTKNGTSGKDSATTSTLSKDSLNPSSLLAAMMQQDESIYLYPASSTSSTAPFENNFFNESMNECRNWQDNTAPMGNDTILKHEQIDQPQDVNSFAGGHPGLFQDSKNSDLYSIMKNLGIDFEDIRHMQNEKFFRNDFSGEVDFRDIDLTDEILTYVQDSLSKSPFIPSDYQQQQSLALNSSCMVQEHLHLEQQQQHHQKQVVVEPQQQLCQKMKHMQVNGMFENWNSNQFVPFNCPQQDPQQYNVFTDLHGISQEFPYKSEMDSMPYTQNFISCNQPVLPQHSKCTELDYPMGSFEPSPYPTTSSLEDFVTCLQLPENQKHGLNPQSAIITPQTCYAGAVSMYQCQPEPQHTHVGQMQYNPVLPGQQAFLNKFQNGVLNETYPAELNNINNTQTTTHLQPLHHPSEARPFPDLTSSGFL
Sequence of Bile acid receptor (Homo sapiens) (Q96RI1 whole entry, looked up): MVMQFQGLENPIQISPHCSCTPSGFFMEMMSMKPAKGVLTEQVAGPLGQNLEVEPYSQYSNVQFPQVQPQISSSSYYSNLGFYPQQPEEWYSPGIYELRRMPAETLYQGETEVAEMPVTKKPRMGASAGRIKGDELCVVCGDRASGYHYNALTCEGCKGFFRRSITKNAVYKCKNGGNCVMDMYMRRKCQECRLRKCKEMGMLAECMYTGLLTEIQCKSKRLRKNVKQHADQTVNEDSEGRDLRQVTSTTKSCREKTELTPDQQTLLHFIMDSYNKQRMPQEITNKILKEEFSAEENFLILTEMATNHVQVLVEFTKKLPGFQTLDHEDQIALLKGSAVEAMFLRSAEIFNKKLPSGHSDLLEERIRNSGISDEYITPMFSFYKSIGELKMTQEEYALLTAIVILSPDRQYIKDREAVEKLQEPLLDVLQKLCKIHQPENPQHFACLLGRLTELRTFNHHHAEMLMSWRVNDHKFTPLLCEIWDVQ

O=CCCl
inactive: [5] | [6] | [7] | [8] | [10] | [12] | [13] | [14] | [15] | [17] | [19]
active: [1] 60.9 µM | [2] 68.5 µM | [3] 84.7 µM | [4] 165 µM | [9] 183 µM | [11] 38.4 µM | [16] 26.6 µM | [18] 25.5 µM

BrCc1ccc(Br)cc1
active: [3] 60.9 µM
inactive: [1] | [2] | [4] | [5] | [6] | [7] | [8] | [9] | [10] | [11] | [12] | [13] | [14] | [15] | [16] | [17] | [18]

O=[N+]([O-])c1ccccc1O
active: [7] 27.3 µM
inactive: [1] | [2] | [3] | [4] | [5] | [6] | [7] | [8] | [9] | [10] | [11] | [14] | [15] | [16] | [17] | [18]

O=C(O)COc1ccc(Cl)cc1
inactive: [1] | [2] | [3] | [4] | [5] | [6] | [7] | [8] | [9] | [10] | [11] | [12] | [13] | [14] | [15] | [16] | [17] | [18] | [19]

CC(C)(c1ccccc1)c1cc(-n2nc3ccccc3n2)c(O)c(C(C)(C)c2ccccc2)c1
inactive: [1] | [2] | [3] | [4] | [5] | [6] | [7] | [8] | [9] | [10] | [11] | [12] | [13] | [14] | [15] | [16] | [17] | [18] | [19]

COc1ccccc1N
active: [3] 78.3 µM
inactive: [1] | [2] | [3] | [4] | [5] | [6] | [7] | [8] | [9] | [10] | [11] | [12] | [14] | [15] | [16] | [17] | [18]

CN(CCCC(O)c1cccnc1)N=O (stereo not given)
inactive: [1] | [2] | [3] | [4] | [5] | [6] | [7] | [8] | [9] | [10] | [11] | [12] | [13] | [14] | [15] | [16] | [17] | [18] | [20] | [19]
